Screening results from PubChem BioAssay.
Sampled rows, rich in hits. Any-hit rate of the full collection: about 2.6%.
STAT3 SMM = STAT3 (human) binding; AID 624138; calls only; Small molecule microarray, His-STAT3 binding, anti-His fluorescence; P40763; actives 0.2% (n = 17,000);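 active = compounds whose four printed spots each show fluorescence over background unusually high for their array block, chance value under 7%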
c-Myc SMM = binders of human c-Myc; calls only; P01106; small molecule microarray, His-c-Myc binding, anti-His fluorescence; actives 1.5% (n = 17,000);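 active = spot fluorescence over background with P-value below 7% in all four replicate spots, showing protein binding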
Target sequence (P01106 whole entry, looked up): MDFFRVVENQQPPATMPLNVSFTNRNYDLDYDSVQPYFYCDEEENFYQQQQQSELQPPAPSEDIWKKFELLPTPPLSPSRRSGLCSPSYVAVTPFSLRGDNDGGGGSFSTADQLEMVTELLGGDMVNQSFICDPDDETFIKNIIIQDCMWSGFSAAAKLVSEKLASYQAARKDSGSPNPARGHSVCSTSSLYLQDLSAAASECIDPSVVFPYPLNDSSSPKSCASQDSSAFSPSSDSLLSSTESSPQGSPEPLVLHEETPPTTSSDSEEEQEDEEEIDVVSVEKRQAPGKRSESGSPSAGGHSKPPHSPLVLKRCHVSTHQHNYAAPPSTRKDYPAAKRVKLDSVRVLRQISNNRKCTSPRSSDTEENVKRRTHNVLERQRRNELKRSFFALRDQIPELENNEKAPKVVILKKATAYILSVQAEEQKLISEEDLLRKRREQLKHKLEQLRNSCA
mut p53 react = restores mutant p53 pathway signaling in SW480 cells | SW480 PUMA-promoter luciferase, p53 mutant reactivation | AID 624151 | activation, % at 9.98 µM | actives 1.5% (n = 28,000); in the data active = activation above about 52%; inconclusive = no clear call, values can overlap the other calls
p53 mut binder = mutant p53 (human) binding | AID 624136 | small molecule microarray binding, anti-GST fluorescence | calls only | actives 0.4% (n = 17,000);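 active = compounds whose four printed spots each glow above background more than chance allows, each with a p-value under 7%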
NFkB SMM = NF-kappa-B p105 (human) binding | Small molecule microarray, anti-His fluorescence binding | actives 1.3% (n = 17,000) | calls only;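 active = spot fluorescence over background significantly raised, with a chance value under 7% in all four replicate spots of the compound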;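 note: probe protein is his-tagged human p50 processed subunit at 1 µg/ml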
Each line names hits and unclear results; the compound was inactive in the other large screens.

Cc1nnc(SCc2nc(N)nc(Nc3ccccc3)n2)s1	none
CCn1ncc(Cl)c1C(=O)NCc1ccco1	none
COC(=O)[C@H]1CC[C@H](OC(C)=O)[C@]2(C)CC[C@@H](C(C)C)[C@@H](OC(=O)/C=C/c3ccccc3)C12 (some centres not stated)	c-Myc SMM active, NFkB SMM active
CC1(C)Cc2nc3sc4c(=O)n(CC(=O)NCCc5ccccc5)cnc4c3cc2CO1	none (no result: STAT3 SMM, c-Myc SMM, p53 mut binder, NFkB SMM)
COc1ccc(Cl)cc1NC(=O)COc1ccccc1OC	mut p53 react 99
COc1ccc2c(=O)cc(-c3ccccc3)oc2c1	mut p53 react 81
CC(=O)c1c(C)oc2ccc(N(C(=O)c3ccc(C)cc3)S(=O)(=O)c3cccc4cccnc34)cc12	none (no result: STAT3 SMM, c-Myc SMM, p53 mut binder, NFkB SMM)
N#Cc1ccccc1CSc1nnc(-c2ccco2)n1-c1ccccc1	none (no result: STAT3 SMM, c-Myc SMM, p53 mut binder, NFkB SMM)
CCc1cc2c(SCC(=O)N3CCc4ccccc43)ncnc2s1	none
CCc1cccc(OCC(=O)Nc2cccc(-c3nnc(-c4ccccc4)o3)c2)c1	mut p53 react 98 (no result: STAT3 SMM, c-Myc SMM, p53 mut binder, NFkB SMM)
CC(C)NC(=O)N(C)C[C@@H]1OCCCC[C@@H](C)Oc2ccc(NC(=O)c3ccncc3)cc2C(=O)N([C@H](C)CO)C[C@H]1C	c-Myc SMM active, NFkB SMM active
COC(=O)c1cc2c(N)c(C(=O)OC)sc2nc1C(OC)OC	none (no result: STAT3 SMM, c-Myc SMM, p53 mut binder, NFkB SMM)
CCc1cccc(OCC(=O)Nc2ccccc2C(N)=O)c1	mut p53 react 130 (no result: STAT3 SMM, c-Myc SMM, p53 mut binder, NFkB SMM)
Cc1cccc(OCC(=O)Nc2cccc(-c3nnc(-c4ccccc4)o3)c2)c1	mut p53 react 91 (no result: STAT3 SMM, c-Myc SMM, p53 mut binder, NFkB SMM)
CCOC(=O)c1c(NC(=S)Nc2nc(C)cc(C)n2)sc2c1CCCCCC2	none
COc1cc(OC)cc(-c2nnc(SCC(=O)Nc3sc4c(c3C#N)CCCC4)o2)c1	none (no result: STAT3 SMM, c-Myc SMM, p53 mut binder, NFkB SMM)
C=CCOC(=O)[C@@H]1[C@H]2C(=O)O[C@H](c3ccccc3)[C@H](c3ccccc3)N2[C@H](c2ccc(OCCOC(=O)[C@@H]3C[C@@H]4C(=O)N5CCC[C@H]5C(=O)N4[C@@H]3c3ccc(O)cc3)cc2)[C@@]12C(=O)Nc1ccc(I)cc12	none (no result: mut p53 react)
COc1cc(NC(=O)COc2c(Cl)c(C)c(Cl)c(C)c2Cl)c(OC)cc1Cl	none (no result: STAT3 SMM, c-Myc SMM, p53 mut binder, NFkB SMM)
Cc1noc(C)c1S(=O)(=O)N(C)C[C@H]1OCCCC[C@@H](C)Oc2ccc(N(C)C)cc2C(=O)N([C@@H](C)CO)C[C@@H]1C	STAT3 SMM active, c-Myc SMM active, NFkB SMM active
O=C(CSc1ncnc2sc3c(c12)CCC3)Nc1cccc(-c2nc3ccccc3s2)c1	mut p53 react 80 (no result: STAT3 SMM, c-Myc SMM, p53 mut binder, NFkB SMM)
Cc1cccc(OCC(=O)Nc2cccc(-c3nc4ccccc4s3)c2)c1C	mut p53 react 95 (no result: STAT3 SMM, c-Myc SMM, p53 mut binder, NFkB SMM)
CS(=O)(=O)N(CC(=O)O)c1ccc(C23CC4CC(CC(C4)C2)C3)cc1	c-Myc SMM active
CNC[C@H]1Oc2ccc(NS(=O)(=O)c3cn(C)cn3)cc2CC(=O)N([C@H](C)CO)C[C@@H]1C	none
COc1ccc(OCC(=O)Nc2sc3c(c2C#N)CCC3)cc1	mut p53 react 94
C[C@@H]1CN([C@H](C)CO)C(=O)c2cc(NC(=O)c3ccncc3)ccc2O[C@@H](C)CCCCO[C@H]1CN(C)C	c-Myc SMM active
COC(=O)c1ccccc1NC(=O)COc1ccc(C(C)(C)C)cc1Br	none (no result: STAT3 SMM, c-Myc SMM, p53 mut binder, NFkB SMM)
O=C1c2ccccc2C(=O)N1CCCSc1nccn1-c1cc(Cl)ccc1Cl	none (no result: STAT3 SMM, c-Myc SMM, p53 mut binder, NFkB SMM)
CCOC(=O)c1c(CSc2nc(C)cc(C)n2)nc2c3ccccc3ccn12	mut p53 react 90 (no result: STAT3 SMM, c-Myc SMM, p53 mut binder, NFkB SMM)
COc1cccc(OCC(=O)Nc2cccc(-c3nnc(-c4ccccc4)o3)c2)c1	mut p53 react 101 (no result: STAT3 SMM, c-Myc SMM, p53 mut binder, NFkB SMM)
CC(=O)c1ccc(NC(=O)CSc2nccn2C)cc1	mut p53 react 93 (no result: STAT3 SMM, c-Myc SMM, p53 mut binder, NFkB SMM)
Cc1ccccc1OCC(=O)Nc1cccc(C(=O)O)c1	none (no result: STAT3 SMM, c-Myc SMM, p53 mut binder, NFkB SMM)
Fc1ccc(N(Cc2nc3ccccc3[nH]2)Cc2nc3ccccc3[nH]2)cc1	none (no result: STAT3 SMM, c-Myc SMM, p53 mut binder, NFkB SMM)
